PubChem BioAssay (NCI)
Compounds without any hit were thinned out: in the full panel of roughly 79,000, 15% have a hit. The source made the active and inactive calls. Rule as the data show it: active = growth inhibition above about 70%; inactive = the rest.

What was measured:
[1] = NCI Yeast Anticancer Drug Screen. Data for the rad50 strain (AID 155);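 also: 0% = growth of vehicle-only cultures of the same strain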; details: S. cerevisiae rad50 strain growth inhibition; at 50.0 µM; hits give high values
In short: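 Readout: growth inhibition relative to vehicle-treated cultures. Compound exposure was carried out in a genetically defined yeast strain deficient in DNA damage repair.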

[2] = NCI Yeast Anticancer Drug Screen. Data for the mec2-1 strain (AID 157); details: S. cerevisiae mec2-1 strain, at 50.0 µM, hits give high values
In short: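 Using mec2-1 yeast: add compound, measure growth, express inhibition versus vehicle-treated cultures.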

[3] = NCI Yeast Anticancer Drug Screen. Data for the sgs1 mgt1 strain (AID 161);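 also: 0% = growth of cultures given vehicle only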; details: S. cerevisiae sgs1 mgt1 strain, at 50.0 µM, hits give high values
In short: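 Compounds are added to genetically altered yeast, and growth is compared with cultures given vehicle alone to give percent inhibition.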

[4] = NCI Yeast Anticancer Drug Screen. Data for the cln2 rad14 strain (AID 165);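 also: 0% = growth equal to vehicle treated cultures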; details: S. cerevisiae cln2 rad14 strain, at 50.0 µM, hits give high values
In short: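 Yeast strain cln2 rad14, bearing defects in cell cycle control and DNA repair, serves as the test system; values reflect growth inhibition compared with vehicle.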

[5] = NCI Yeast Anticancer Drug Screen. Data for the bub3 strain (AID 167); details: S. cerevisiae bub3 mutant strain, at 50.0 µM, hits give high values
In short: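 Readout: yeast growth inhibition, expressed relative to vehicle-only wells. The test organism is a mutant strain from a panel with lesions in DNA repair or checkpoint genes.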

[6] = NCI Yeast Anticancer Drug Screen. Data for the mlh1 rad18 strain (AID 175); details: S. cerevisiae mlh1 rad18 strain growth inhibition; at 50.0 µM; hits give high values
In short: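 Steps: expose repair-defective yeast to compound; measure growth; express inhibition against vehicle-treated controls.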

Measured: growth inhibition

CC1CN(C(=S)Nc2ccccc2)C(C)CN1CCO (stereo not given)
inactive: [1] 58.5% | [2] 1.6% | [3] 14.2% | [4] -39% | [5] -3.9% | [6] 16.6%

CC(=O)c1cccc(N)c1
inactive: [1] -26.9% | [2] -5.75% | [3] -20.4% | [4] -23.3% | [5] -15.8% | [6] 3.1%

CCOC(=O)C(C)N1CCCCCC1 (stereo not given)
inactive: [1] -28.8% | [2] -30.4% | [3] -17.8% | [4] -28.5% | [5] -8.25% | [6] -10.8%

CC1=C/C(=N\NC(N)=S)C(C(O)(C(F)(F)F)C(F)(F)F)C(C)(C)C1 (stereo not given)
inactive: [1] 65.9% | [2] 30.6% | [3] 47% | [4] 20.2% | [5] 41.5% | [6] 59.8%

c1ccc(-c2nnnn2-c2ccccc2)cc1
inactive: [1] -0.5% | [2] -2.8% | [3] 7.9% | [4] -7.5% | [5] 5.4% | [6] 17.7%

CCCCCCOC(=O)C[C@H]1C[C@H](C(=O)OCCCCCC)C1(C)C
inactive: [1] -4.45% | [2] -15.6% | [3] 1.8% | [4] -36.6% | [5] -21.1% | [6] -7.3%

COc1cccc(C2c3cc4c(cc3OC(Nc3ccccc3)C2C)OCO4)c1OC (stereo not given)
inactive: [1] -28.4% | [2] 6.25% | [3] -28.1% | [4] 3.35% | [5] -36.9% | [6] -21.4%

C=C(C)C1Cc2c(cc(O)c3c(=O)c4c(oc23)C(O)Oc2cc(OC)c(OC)cc2-4)O1 (stereo not given)
inactive: [1] 9.15% | [2] -0.95% | [3] 0.9% | [4] -3.85% | [5] 2.85% | [6] 16.9%

CC(NC(=O)N=Nc1ccccc1)C(=O)O (stereo not given)
inactive: [1] -3.05% | [2] -8.95% | [3] -9.6% | [4] -39% | [5] -11.1% | [6] 6.2%

COC(Cc1cc(C(O)(c2ccc(C(C)(C)C)cc2)c2cc(CC(OC)(c3cc(C(OC)(c4ccc(C(C)(C)C)cc4)c4ccc(C(C)(C)C)cc4)c(C)cc3C)c3cc(C(OC)(c4ccc(C(C)(C)C)cc4)c4ccc(C(C)(C)C)cc4)c(C)cc3C)c(C)cc2C)c(C)cc1C)(c1cc(C(OC)(c2ccc(C(C)(C)C)cc2)c2ccc(C(C)(C)C)cc2)c(C)cc1C)c1cc(C(OC)(c2ccc(C(C)(C)C)cc2)c2ccc(C(C)(C)C)cc2)c(C)cc1C
inactive: [1] -2.75% | [2] -1.25% | [3] 9.05% | [4] -30.6% | [5] 5.55% | [6] 23.6%

Cc1cccc(F)c1C
inactive: [1] 24.9% | [2] -14.5% | [3] 4.9% | [4] 6.1% | [5] 3.2% | [6] 7.25%

C=C1C(=O)OC2C1CCC(C)=C1C(=O)C=C(C)C12 (stereo not given)
inactive: [1] -24.3% | [2] -12.5% | [3] -6.6% | [4] 13.2% | [5] -13.9% | [6] -16.2%

CC(CN1c2ccccc2Sc2ccccc21)N(C)CCO (stereo not given)
inactive: [1] 3% | [2] -24.7% | [3] -4.05% | [4] -1.6% | [5] -4.3% | [6] -0.9%

CCNN(CC)C(N)=O
inactive: [1] 5.2% | [2] -5% | [3] 0.4% | [4] 7.6% | [5] -13.2% | [6] -1.25%

Cc1nc([N+](=O)[O-])cn1/C=C/Cn1cc([N+](=O)[O-])nc1C
inactive: [1] -3.25% | [2] -18.9% | [3] 5% | [4] 6.65% | [5] -25.7% | [6] 4.8%

COc1cccc(C2=NC(C(C)C)CO2)c1OC (stereo not given)
inactive: [1] -11.3% | [2] -16.4% | [3] -15.8% | [4] 19.9% | [5] -8.35% | [6] -4.35%

O=[N+]([O-])c1ccccc1Oc1ccccc1
inactive: [1] 33.6% | [2] -8.65% | [3] 5.65% | [4] 14.2% | [5] -14.7% | [6] 8%

CC(=O)N1CCN(c2ccccc2Cl)CC1
inactive: [1] -10% | [2] -17.2% | [3] -18.4% | [4] -3.45% | [5] -10.6% | [6] -22.7%

Cc1ccc(C(=O)OC2C(OC(=O)Nc3ccccc3)OC(COC(=O)c3ccccc3)C2OC(=O)c2ccccc2)cc1 (stereo not given)
inactive: [1] 1.95% | [2] 10.1% | [3] 9.45% | [4] 13.8% | [5] -12.4% | [6] 30%

CS1(C)=NC(=O)C2=C(N=1)c1ccccc1S2(=O)=O
inactive: [1] -10.9% | [2] -6% | [3] -19% | [4] -19.6% | [5] 1.85% | [6] -7.85%

Cc1cccc(C2(C(=O)O)CCCC2)c1
inactive: [1] 14.7% | [2] -5.2% | [3] 15.9% | [4] 39% | [5] 24.3% | [6] 35.4%

O=c1[nH]c2nc3ccccc3c(=O)n2/c1=C/c1ccco1
inactive: [1] 30.2% | [2] 16.8% | [3] 5.5% | [4] 20.2% | [5] 23.1% | [6] 3.95%

N=c1c(-c2ccccc2)cc2ccccc2n1O
inactive: [1] 7.6% | [2] 10.3% | [3] -6.95% | [4] -0.1% | [5] -5.35% | [6] -5.25%

NCc1ccc(Cl)cc1
inactive: [1] 8.65% | [2] -2.65% | [3] 11.4% | [4] 25.8% | [5] -2.2% | [6] 14.2%

CCO/C=C(/C#N)C(=O)OCC
inactive: [1] -6.8% | [2] -11.9% | [3] -20.3% | [4] -27.6% | [5] -14.3% | [6] 0.85%

COc1ccc(/C(C)=N/N=C(\C)c2ccc(OC)cc2)cc1
inactive: [1] 7.45% | [2] -28.1% | [3] 32.3% | [4] 12.3% | [5] 17.1% | [6] 13.6%

CC(=O)OC(C(=O)Nc1ncccn1)c1ccccc1 (stereo not given)
inactive: [1] -4.7% | [2] -2.8% | [3] -5.65% | [4] 11.4% | [5] 4.5% | [6] -10.9%

C/C(=N\NC(=O)CC(=O)N(C(=O)c1ccccc1Cl)c1ccc(C)cc1)c1ccc(Cl)cc1
inactive: [1] -0.5% | [2] -8.95% | [3] -25.4% | [4] -15.8% | [5] -4.25% | [6] -6.1%

COC(=O)O[C@H]1CC[C@@]2(C)C(=CC[C@H]3[C@@H]4CC[C@H]([C@H](C)CCCC(C)C)[C@@]4(C)CC[C@@H]32)C1
inactive: [1] -21.6% | [2] -29.8% | [3] -5.6% | [4] 6.75% | [5] -11.8% | [6] -5.3%

Nc1nc(Cl)c(Cl)nc1C(=O)O
inactive: [1] -4.65% | [2] 10.4% | [3] 2.3% | [4] -32.6% | [5] -4.25% | [6] -1.15%

OC(CNc1ccc(Cl)cc1)CN1CCOCC1 (stereo not given)
inactive: [2] 15.2% | [3] 14.9% | [4] -1.05% | [5] -3.7% | [6] 42%
active: [1] 77.7%

CC1(C)C2CC[C@]3(C)C(C(=O)C=C4[C@@H]5C[C@@](C)(C(=O)O)CC[C@]5(C)CCC43C)[C@@]2(C)CC[C@@H]1OC1OC(C(=O)O)C(O)C(O)C1OC1OC(C(=O)O)C(O)C(O)C1O (stereo not given in full) (tested in a mixture with another compound)
inactive: [1] 5.65% | [2] -2.45% | [3] 2.7% | [4] -12.2% | [5] -3.55% | [6] -0.35%

CCCN=C(NC(=O)c1ccc(Cl)cc1)SC
inactive: [1] -16.3% | [2] -41.5% | [3] -6.05% | [4] -6.7% | [5] 8.05% | [6] -46.4%

O=C(O)CNCc1ccc(F)cc1
inactive: [1] -1.85% | [2] -10% | [3] -14.7% | [4] -74.4% | [5] 13.2% | [6] -5.9%

CC1OCC2OC(C)OC(C(C3C(=O)CC(C)(C)CC3=O)C3C(=O)CC(C)(C)CC3=O)C2O1 (stereo not given)
inactive: [1] 17.4% | [2] 6.3% | [3] 19.2% | [4] -8.3% | [5] 26.2% | [6] 22.8%

C=CCCCCCCCCC(=O)Nc1cc(Cl)ccc1C
inactive: [1] -0.25% | [2] -5% | [3] -10.4% | [4] -22.9% | [5] -10.8% | [6] -2.7%

O=C1CC2(CCCCC2)CC(=O)N1
inactive: [1] -6.25% | [2] -5.05% | [3] 8.3% | [4] -34.6% | [5] 6.9% | [6] -2.35%

CC(=O)N1C(=O)C(C)(C2=CC(=O)c3ccccc3C2=O)c2ccc(Br)cc21 (stereo not given)
active: [1] 76.8% | [2] 77% | [3] 73.7% | [4] 71.8% | [5] 87%
inactive: [6] 67.2%

COC(=O)c1cnccn1
inactive: [1] -3.3% | [2] -1.35% | [3] -3.85% | [4] -27.4% | [5] 0.75% | [6] -6.3%

Cc1ccc(CNC(=O)NC(C)(C)C)cc1
inactive: [1] -3.05% | [2] -8.45% | [3] -2.65% | [4] -50.2% | [5] 1.85% | [6] 0.1%
